PKD1 kinase inh: PKD1 (human) kinase inhibition; Q15139; 0.056% of 200,000 active; AID 797; inhibition, % (concentration not given with the values); PKD1 kinase fluorescence polarization assay; in the data active means inhibition above about 50%
Furin inhibitor: inhibitors of human furin | P09958 | purified furin, fluorogenic substrate cleavage | inhibition, % at 20 µM or 30 µM | 0.061% of 220,000 active | AID 463115; in the data active means inhibition above about 25%
FAS-TE inh: FAS thioesterase (human) inhibition; P49327; recombinant FAS-TE, OMFH fluorogenic substrate, fluorescence endpoint; inhibition, % at 15 µM; 0.67% of 360,000 active; AID 602261;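 active means compounds whose normalised, plate-corrected inhibition of enzyme fluorescence in the single-dose primary screen is 50% or more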;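 further: 0% = DMSO with enzyme and 100% = substrate without enzyme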
Redox H2O2 prof: compounds producing H2O2 with reducing agent – biochemical, NIH compound library profiling, artefact control for MLSCN library redox annotation, primary screen. DTT-dependent redox cycling H2O2, phenol red/HRP absorbance; 100% = 100 µM peroxide control, 0% = buffer. activation, % at 10 µM. 0.03% of 200,000 active. AID 878;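 active means activation of at least 50% relative to the plate's high and low controls in the primary single-dose screen; inactive means activation below 50%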;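 further: compound incubated with DTT at 0.8 mM final as the reducing agent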
p97 inhibitor: human p97 ATPase inhibition | P55072 | recombinant p97 ATPase, Kinase-Glo ATP luminescence, 3 h | inhibition, % at 8 µM | 0.42% of 220,000 active; in the data active means inhibition above about 15%;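 further: 0% = DMSO vehicle and 100% = wells lacking enzyme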
UBC9 SUMO inh: inhibitors of human SUMOylation (UBC9) | HTRF SUMOylation assay, SAE1/SAE2 + UBC9, in vitro | P63279 | inhibition, % at 35 µM | AID 2006 | 0.36% of 290,000 active; in the data active means inhibition above about 50%, passing the limit was not always enough
Starred values were filed as active, the others as inactive; . = no result given. In the library only some 1.2% were active in any assay of this set; here they are far more common.

SMILES	PKD1 kinase inh	Furin inhibitor	FAS-TE inh	Redox H2O2 prof	p97 inhibitor	UBC9 SUMO inh
CC(=O)[C@H]1CC[C@H]2[C@@H]3C=CC4=CC(=O)CC[C@@]4(C)[C@@H]3CC[C@]12C	.	.	5.0	.	.	.
CN(CC(=O)Nc1ccccc1Br)C(=O)CN1CCN(Cc2cccc(Cl)c2)CC1	.	.	0.4	.	.	.
Cc1ccc(C)c(N2C(=O)CN=C2Nc2ccccc2Cl)c1	-4.3	25.2*	-14.9	4.2	3.4	-1.1
CCc1ccc([C@@H]2CC=C(C(=O)O)[C@H](c3ccc(C(C)(C)C)cc3)N2S(=O)(=O)c2ccc(C)cc2)cc1	.	.	54.3*	.	.	.
CCn1c(C)nc2cc(C(=O)N/N=C/c3ccc(O)c(O)c3O)ccc21	0.0	-2.7	-6.1	-0.1	8.5	68.2*
CN(C)CCNC(=O)CN1C(=O)CSc2ccc(S(=O)(=O)N3CCCCC3)cc21	.	.	-1.7	.	.	.
O=C(c1cccc(NS(=O)(=O)c2ccc(F)c(F)c2)c1)N1CCCCC1	.	.	-4.1	.	.	.
COC(=O)C1=C(C)N(CCCC(=O)O)C(=O)NC1c1cc2c(cc1[N+](=O)[O-])OCO2 (configuration not stated)	3.5	-12.1	-7.7	-0.2	-0.3	33.8
Cc1ccc(S(=O)(=O)/C(C#N)=C/c2c(N3CC(C)OC(C)C3)nc3c(C)cccn3c2=O)cc1 (configuration not stated)	-1.4	-3.7	55.6*	-0.1	-4.2	10.0
CN1CCN(C(=O)c2ccc(CSc3nc4ccncc4n3Cc3ccc(F)cc3)cc2)CC1	-15.7	-8.2	0.2	0.5	15.5*	-2.0
CCCCCC#CCC#CCC#CCC#CCCCC(=O)O	-6.9	-8.6	.	0.3	-0.6	58.2*
COc1ccc(-c2csc3nc(-c4ccc(C)cc4)oc(=O)c23)cc1OC	-0.3	-14.5	7.1	0.3	5.4	4.3
O=C(COc1ccc(Cl)cc1Cl)Nc1ccc(C(=O)Nc2ccccc2C(=O)O)cc1	.	.	18.5	.	.	59.4*
O=[N+]([O-])c1ccc(Cl)cc1Sc1nc2ccccc2o1	-11.3	-20.3	35.0	0.4	4.8	-14.2
Cc1ccccc1Oc1ccc2c(c1)[C@@H]1C[C@H](N(C)C(=O)c3cccnc3)[C@H]([C@H](C)O)C(=O)N1CC2	.	.	-17.9	.	.	.
COc1ccc(N2C(=O)N3[C@H](c4cccc(C)c4)[C@@H]4C(=O)N(Cc5ccccc5)C(=O)[C@@H]4[C@]3(Cc3ccccc3)C2=O)cc1	.	.	.	.	.	10.1
CCc1ccc(S(=O)(=O)Nc2cc(SCC(=O)O)c(O)c3ccccc23)cc1	-7.7	-24.7	0.4	-0.7	7.0	100.6*
COc1ccc2[nH]c3c(c2c1)CCN1C(=O)C(CC(=O)NCCCn2ccnc2)C[C@H](C(=O)N2CCOCC2)[C@@]31CCC1CCCC1 (some centres not stated)	.	.	33.9	.	.	.
CCc1ccc(NC(=O)C(CC)Sc2nc3cc4c(cc3c(=O)n2Cc2ccco2)OCO4)cc1 (configuration not stated)	-10.4	-15.5	2.6	0.4	7.6	54.1*
O=C(COc1ccccc1)OCc1csc(Nc2ccccc2)n1	-5.8	-4.0	7.7	-0.1	-9.5	-0.6
CC1(C(=O)NS(=O)(=O)c2ccc(Cl)cc2)CCN1C(=O)Cc1cccs1 (configuration not stated)	.	.	-4.9	.	.	.
Cc1cc(C)n(CCNS(=O)(=O)c2ccc(C)c(C)c2)n1	.	.	-4.8	.	.	6.0
CN1CCN(c2ccccc2NC(=O)c2cccc(OCc3ccccc3)c2)CC1	-7.6	35.0*	18.3	0.2	-1.9	-0.1
CCc1nn(CC(=O)NC(C)CCc2ccccc2)c(=O)c2cc3cc(F)ccc3n12 (configuration not stated)	.	.	-2.7	.	.	51.0*
O=C(NCc1ccc(Cl)s1)C1CCC(=O)N(CCc2ccccn2)C1 (configuration not stated)	.	.	-5.5	.	.	6.8
SMILES	PKD1 kinase inh	Furin inhibitor	FAS-TE inh	Redox H2O2 prof	p97 inhibitor	UBC9 SUMO inh
CCOc1ccccc1Oc1c(C)oc2c(CN3CCN(C)CC3)c(O)ccc2c1=O	5.3	-13.6	-3.6	-0.2	-0.1	50.2*
NC(C(=O)O)C1ON=C(Cl)C1O (configuration not stated)	.	.	-8.5	.	.	.
CC1CN(c2nc3ccccn3c(=O)c2/C=C(\C#N)S(=O)(=O)c2ccccc2)CC(C)O1 (configuration not stated)	-6.3	31.1*	20.7	0.6	-0.5	7.6
O=C(O)c1ccc(N/N=C/c2ccc(C(F)(F)F)cc2)cc1	-3.2	-6.9	13.7	-0.3	2.4	-1.0
CCOC(=O)CSc1nc2ccc(Nc3nc(N4CCOCC4)nc(N4CCOCC4)n3)cc2s1	-8.7	-22.9	54.3*	0.6	2.8	-1.1
CCc1cc(=O)oc2c3c(cc(OCC(=O)NCCCCCC(=O)O)c12)OC(C)(C)CC3	.	.	-1.3	.	.	53.1*
Cc1cc(Cl)cc(C)c1OCC(=O)N1CCN(c2ncccn2)CC1	.	.	13.7	.	.	.
CCOc1ccc(S(=O)(=O)Nc2cc(SCC(=O)O)c(O)c3ccccc23)cc1	.	.	3.2	.	.	74.6*
O=C(Nc1cccc(Cl)c1)Nn1cnnc1	.	-14.0	-2.9	.	2.8	51.1*
C/C(=C/C(=O)NCc1ccccc1)C(=O)O	-13.5	-11.6	-8.2	-7.2	-2.4	52.5*
Cc1ccc(N2CC(C(=O)OCc3nnc(-c4ccccc4)o3)CC2=O)cc1 (configuration not stated)	.	.	-2.5	.	.	.
CC1(N=Cc2cc(Cl)ccc2O)COP(=O)(Nc2ccccc2)OC1 (configuration not stated)	.	.	-1.5	.	.	.
CCn1nc(NS(=O)(=O)c2ccc(NC(C)=O)cc2)c2cc3cc(C)ccc3nc21	.	.	-0.4	.	.	-0.2
COc1ccc(-n2ncc3c2CC(C)(C)CC3NC(=O)c2ccc(OC)o2)cc1 (configuration not stated)	.	.	0.3	.	.	-4.9
NC(=S)n1[nH]c(-c2ccc([N+](=O)[O-])cc2)c(N=Nc2cccc([N+](=O)[O-])c2)c1=O	-2.4	-3.2	14.0	2.3	2.6	59.2*
CC(=O)Nc1ccc(S(=O)(=O)Oc2cccc(/C=C3\SC(N)=NC3=O)c2)cc1	9.5	-17.6	-6.5	0.0	4.6	50.5*
COc1ccc(CCNC(=O)c2ccc(N3CCCC3=O)cc2)cc1OC	-1.6	26.3*	-4.4	-0.2	1.3	5.7
COC(=O)c1ccccc1NC(=S)NC(=O)c1cccc2ccccc12	0.3	-12.8	21.6	-13.0	33.8*	1.6
O=C(NC(Cc1c[nH]c2ccccc12)C(=O)Nc1ccc(OC(F)(F)F)cc1)c1cccs1 (configuration not stated)	-4.7	-18.6	31.4	0.4	6.1	-5.4
O=C1OCCN1C(=O)[C@H]1[C@H](c2ccccc2)C(c2cccc(Cl)c2)=NN1c1ccc(Br)cc1	.	.	48.9	.	.	.
CC[C@@]12C(=O)N(c3cccc(Cl)c3)C(=O)N1[C@H](c1ccc(Br)cc1)[C@@H]1C(=O)N(C(C)(C)C)C(=O)[C@@H]12	.	.	56.2*	.	.	.
CCC(C)[C@@H](NC(=O)OC(C)(C)C)c1nnc(S(=O)(=O)Cc2cccc(C)c2)o1 (some centres not stated)	0.2	-11.7	60.0*	-0.1	-0.3	6.8
Cc1cccc([C@@H]2[C@@H]3C(=O)N(Cc4ccccc4)C(=O)[C@@H]3[C@]3(C)C(=O)N(c4ccc(C(F)(F)F)cc4)C(=O)N23)c1	.	.	81.3*	.	.	-12.3
O=C(COc1coc(CN2CCN(c3ccccc3F)CC2)cc1=O)NC1CCCC1	.	.	-5.8	.	.	.
Nc1c(C(=O)Nc2ccccc2F)sc2nc(-c3ccco3)ccc12	2.4	-21.0	-4.1	-6.7	10.3	57.4*

Compound activity: PubChem BioAssay, several laboratories
